# Experimental data: PubChem BioAssay AID1345083 (National Center for Advancing Translational Sciences (NCATS), 2018)
# The whole screen tested about 94,000 compounds, of which about 6,200 (6.6%) were called active. Another 31% or so got no clear call; they are omitted. Many of the other results were omitted from the sample, so actives are more common in it than they were. A number with no mark means an inactive call. The call rests on the fitted dose curve; in most records, active means well fitted inhibition curve with a large enough effect; inconclusive means small, poorly fitted or top-dose-only effect; inactive means flat fitted curve, though single readings scatter.
# Assay: Cytotoxic Profiling in HEK 293 Cell Line of Diverse Libraries Using Quantitative High-Throughput Screening; further: nearly all actives have a fitted effect of over 60% in size
# Conditions: HEK 293 viability, ATP luminescence (CellTiter-Glo), 48-72 h; series mostly up to 115 µM; activity change, negative = cytotoxicity: at the top concentration
# Procedure, shortened: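 Read-out: CellTiter-Glo ATP luminescence. Cells: HEK 293, 250 cells/well. Exposure: 48 or 72 hr, 37 degree Celsius.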
# On the % scale 0 is the no-effect control and ±100 the full control effect; potency means the concentration at half of the fitted maximal effect.
SMILES,"activity change, negative = cytotoxicity",outcome,Potency
N#Cc1cccc(C(=O)Nc2ccc([C@H]3OCC(=O)N(Cc4ccccc4)[C@@H]3CO)cc2)c1,-23.9%,–,–
CC(C)C(=O)Nc1ccc(C2(C(=O)NCCN3CCCCC3)CCCCC2)cc1,-15.8%,–,–
COc1cccc(C(=O)N2CCC(N3C(=O)c4c(c(C)nn4-c4ccccc4)C3C)C2)c1 (stereo unspecified),–,–,35.5 µM (active)
CCCCc1cc(C[C@H]2CNCC[C@H]2CC(=O)N2CCC(n3c(=O)[nH]c4ccccc43)CC2)no1,3.67%,–,–
Cc1ccc(N2CC(c3noc(-c4cc(Cl)ccc4F)n3)CC2=O)cc1 (stereo unspecified),-2.57%,–,–
O=C(NC1CCCN(c2cc(-c3ccc(F)cc3)[nH]n2)C1)c1ccc(Br)cc1 (stereo unspecified),–,–,39.8 µM (active)
CCN1C(=O)CCN(Cc2cnn(CC)c2C)CC12CCOCC2,-8.32%,–,–
CCC(C)NC(=O)N1CCC(CCOC)(NS(C)(=O)=O)CC1 (stereo unspecified),-7.52%,–,–
O=C([C@@H]1C[C@H](Oc2cccnc2)CN1C(=O)Cc1cccc(F)c1)N1CCCC1,1.61%,–,–
CCCS(=O)(=O)N1Cc2c(ncn2Cc2ccc(Cl)cc2)C[C@H]1C(=O)OC,–,inactive [at 172 µM],–
CC1(c2ccccc2)N(Cc2ccccc2)C(=O)OC12CCN(c1ccncc1)CC2 (stereo unspecified),–,–,89.1 µM (active)
CCN1C(=O)Cc2cc(C(=O)NCc3cc(OC)ccc3OC)ccc21,-17.2%,–,–
O=C(NC1CCc2nnc(C3CC3)n2CC1)c1ccco1 (stereo unspecified),-27.7%,–,–
Cc1nc(N2CCC(C(=O)NCc3ccc(C(C)C)cc3)CC2)cc(C(F)(F)F)n1,–,–,31.6 µM (active)
O=C(Cc1cc(F)c(F)c(F)c1)N1CCC(Cc2cccc(CO)c2)C1 (stereo unspecified),-29.4%,–,–
COc1ccc(CC(=O)N2CCC3(CC2)CC(O)CCO3)cc1OC (stereo unspecified),-5.09%,–,–
Cc1ccc(-c2cn3cc(C(=O)NCc4cccnc4)nc3s2)cc1,–,–,44.7 µM (active)
CC1CCN(C(=O)CCNc2c(-c3ccc(F)cc3)nc3cnccn23)CC1,-22.5%,–,–
O=C(Nc1cccn2nc(C3CCC3)nc12)c1cccc(F)c1,–,–,39.8 µM (active)
O=C(Cc1cccc(F)c1)N1CC(CNC(=O)N2CCCC2)C2(CCOCC2)C1 (stereo unspecified),-9.03%,–,–
Cc1ccc(CS(=O)(=O)N2CCC(C3CCNC3)CC2)cc1C (stereo unspecified),–,–,89.1 µM (active)
CC(C)(C)C(=O)Nc1cc(C2CC2)nn1-c1ccccc1,0.126% [at 172 µM],–,–
O=C(NCCc1ccccc1)c1nc2sccn2c1-c1ccccc1,-15.6%,–,–
Cc1nc(C)c(C(=O)N2CCC3(CC2)CC(N2CCCC2)CCO3)s1 (stereo unspecified),0.51%,–,–

SMILES,"activity change, negative = cytotoxicity",outcome,Potency
CCOc1ccccc1NC(=O)CC[C@H]1NC(=O)c2ccccc2NC1=O,1.93%,–,–
O=c1c2ccccc2cnn1CCNC1CCC2(CCNCC2)CC1,-8.73%,–,–
CC(C)Oc1cccc(-c2n[nH]c3c2CC(=O)N(Cc2ccccc2)C3)c1,-22.1% [at 172 µM],–,–
CCOc1ccc(NC(=O)Cn2nc3n(c2=O)CCN(Cc2ccccc2C)C3=O)cc1,-10.7%,–,–
O=C1NC2(Cc3ccccc31)CN(Cc1cscn1)C2,–,inactive [at 172 µM],–
COc1ccc(CCC(=O)N2C[C@@H](Oc3ccccc3)C[C@H]2C(=O)N2CCOCC2)cc1,-0.714%,–,–
Cc1ccc(CN2C(=O)[C@@H]3C[C@@H](O)CN3C3(CN(Cc4ccccn4)C3)C2=O)o1,-2.96% [at 172 µM],–,–
CC1=C[C@@H](CNC(=O)CC2(CC(=O)O)CCCC2)[C@H](C(C)C)C[C@H]1Cc1nc2c(C)cccc2[nH]1,-24.7%,–,–
N#Cc1ccc(CN2CCC3(Cc4ccccc4NC3=O)C2)cc1 (stereo unspecified),–,–,89.1 µM (active)
COC(=O)N1CCN2C[C@@H](C(N)=O)[C@H](c3ccccc3)[C@H]2C1,-27.2%,–,–
COc1ccc(CNC[C@H]2O[C@H](Cc3cc(-c4ccc(OC)cc4)on3)CC[C@@H]2O)cc1,–,–,35.5 µM (active)
CCC(CC)N1CCN(C(=O)c2ccc3c(c2)N(S(C)(=O)=O)CC3)CC1,-6.68%,–,–
CCOc1ccc(C(=O)N2CCC(n3cc(-c4nc(C)no4)nn3)C2)cc1 (stereo unspecified),2.35%,–,–
CC1=C[C@@H](CNS(=O)(=O)c2cccc(C#N)c2)[C@H](C(C)C)C[C@H]1CC(=O)N(C)Cc1cccnc1,–,–,39.8 µM (active)
O=C1NCCCCCN(Cc2cccnc2)[C@@H]2CN(C(=O)C3CCCCC3)CC[C@@H]12,-21.9%,–,–
CCc1cc(=O)n(CC(=O)Nc2cc(OC)cc(OC)c2)c(N2CCOCC2)n1,2.24%,–,–
Cc1nc(N2CCC(NC(=O)c3cnccn3)CC2)cc(C(F)(F)F)n1,0.535%,–,–
COc1ccc(C(=O)N2CCC(n3cc(-c4nc(C(C)C)no4)nn3)CC2)cc1F,-20.9%,–,–
CNC(=O)c1cc(C)nc2onc(C3CCCN(C(=O)c4ccccn4)C3)c12 (stereo unspecified),-3.14%,–,–
COCc1nnc2n1CCC(NC(=O)CCc1c(C)nn(C)c1C)CC2 (stereo unspecified),–,inactive,–
COCCc1noc(CC2CCOC3(CCN(C(=O)Nc4ccc5c(c4)OCCO5)CC3)C2)n1 (stereo unspecified),-16.7%,–,–
O=C(Cn1nc2c(cc1=O)CCCC2)Nc1nc(-c2ccc3c(c2)OCCCO3)cs1,1.44%,–,–
COc1ccc(CN2CCN3C(=O)N(c4ccccc4)C[C@H]3C2)cn1,-19.4% [at 172 µM],–,–
O=C1[C@@H]2C[C@@H](CN2Cc2ccc3ccccc3n2)Oc2ccccc2N1Cc1ccccc1,–,–,44.7 µM (active)

SMILES,"activity change, negative = cytotoxicity",outcome,Potency
C[S+](=O)([O-])NC1CC2(CCN(Cc3ccc(O)cc3)CC2)c2ccccc21 (stereo unspecified),-13.3%,–,–
COc1ccc(CNC(=O)c2ccc3c(c2)N(C)C2CCCCN2C3=O)c(OC)c1 (stereo unspecified),1.55%,–,–
COc1ccc(-c2nnc3n2CCN([S+](C)(=O)[O-])C3)cc1,-14.1% [at 172 µM],–,–
O=C(C1CCOCC1)N1CCOC[C@H](Oc2ccccc2)C1,-1.74% [at 172 µM],–,–
CN(C)CC1(O)CCC2(CCN(C(=O)c3ccc4ccccc4n3)CC2)CC1,-3.02%,–,–
COc1ccc(CCC(=O)N2CCCC(n3c(C)cnc3C3CCOCC3)C2)cc1 (stereo unspecified),-23.1%,–,–
COCCC(=O)N1CCC2(CCC2NC(=O)COC)CC1 (stereo unspecified),-14.6%,–,–
CC(=O)N1CCC(Oc2ccc(Cl)cc2C(=O)N2CCN(CC3CC3)CC2)CC1,-0.051%,–,–
COc1ccc(CN2CCC3(CC2)CC(=O)c2ccc(Cl)cc2O3)cc1,–,–,39.8 µM (active)
COc1ccccc1CN1CC[C@H](CNC(C)=O)[C@H](N(C)C)C1,-6.07%,–,–
COC[C@H]1CCCN1Cc1nc(C2(O)CCN(CC3CCCCC3)CC2)cs1,-24.9% [at 172 µM],–,–
Cc1ccccc1N1Cc2c(NCC(C)(C)C)ncnc2N(C)CC1=O,-13.2%,–,–
COc1ccccc1-c1cc(C(=O)NC2CCCCC2)c2cnn(C)c2n1,–,inactive,–
O=C(CCc1cc(Cl)no1)NCCc1noc(C2CC2)n1,-22.8%,–,–
CN(Cc1nccn1C)C(=O)c1cc(CN2CCC(Cc3ccccc3)CC2)on1,-28.8%,–,–
Cc1cc(C[C@@H]2COC[C@@H]2NC(=O)C2CCN(C(=O)N(C)C)CC2)on1,–,inactive,–
COc1ccccc1-c1onc(C)c1C(=O)NCc1ccc(Cl)cc1,-27.2%,–,–
CCOc1ccc(CC(=O)N2CCC(Cc3nc(-c4cnccn4)no3)CC2)cc1,-18.9%,–,–
Cc1ccc(NC(=O)c2nnn3c2COC(c2ccc(F)cc2)C3)c(Br)c1 (stereo unspecified),2.77%,–,–
CCn1ccc(C(=O)N2CCCC(c3noc(COC)n3)C2)n1 (stereo unspecified),1.51%,–,–
OCc1ccc(-c2cc(-c3cccnc3)c3cncn3c2)cc1,-4.7% [at 172 µM],–,–
CCn1cc(S(=O)(=O)N2C[C@@H](Oc3ccccc3)C[C@@H]2C(=O)N2CCOCC2)cn1,2.71%,–,–
O=C1c2c(nc(COc3ccccc3)n2Cc2ccccc2)NCCN1Cc1cccc(Cl)c1,–,–,31.6 µM (active)
Cc1ncccc1C(=O)N1CCC2(CC1)CC(CO)N(C(=O)c1ccccc1)C2 (stereo unspecified),-21.8%,–,–

SMILES,"activity change, negative = cytotoxicity",outcome,Potency
O=C(NCCn1cccc1-c1nc(-c2ccc3c(c2)OCO3)no1)c1cccc(F)c1,-25.2%,–,–
CN1C[C@@H](NC(=O)c2cnccn2)C[C@H]1c1nc(-c2ccc3c(c2)OCO3)no1,-7.22% [at 172 µM],–,–
O=C(NCCCN1CCCCC1)C1CCN(C(=O)N2CC3CC(C2)[C@H]2CCCC(=O)N2C3)CC1 (stereo partly specified),7.11%,–,–
CCNC(=O)O[C@@H]1CO[C@H]2[C@@H]1OC[C@@H]2NC(=S)Nc1cccc2ccccc12,–,–,70.8 µM (active)
CC(=O)Nc1cccc(OCC2CN(Cc3cccc(C(F)(F)F)c3)C(=O)c3c(ccnc3-c3ccc(OCC(=O)O)cc3)O2)c1 (stereo unspecified),-9.98%,–,–
O=C1NCc2ccccc2CC12CCCN(Cc1ccc(F)cc1O)C2 (stereo unspecified),-29.2%,–,–
C#CCNC(=O)C1CCc2nnc(-c3ccccc3OC)n21 (stereo unspecified),-6.52%,–,–
COc1cccc(NC(=O)c2c(OC)cc(=O)n3c2CCCC3)c1,-19.1%,–,–
O=C1CCN(C(=O)c2nccc3ccccc23)CCOCCN1,-0.481%,–,–
O=C(NCc1ccc2c(c1)OCO2)C1CN(C2CCCCC2)C(=O)N1 (stereo unspecified),-24.3% [at 172 µM],–,–
CC1=C[C@@H](CNC(C)C)[C@H](C(C)C)C[C@H]1Cc1nnc(-c2ccc(C)cc2)o1,–,–,70.8 µM (active)
CCN(CC)CC(=O)N1CCC(Oc2ccccc2C)(C(=O)O)CC1,-17.2%,–,–
CC(=O)N1CCC(C(=O)NCC2CCN(c3cc(-c4ccc(C)cc4)[nH]n3)CC2)CC1,-16.8%,–,–
COCCn1c(=O)n([C@H]2CCCN(C(=O)c3cc(C)n(C)n3)C2)c2ncccc21,0.0693%,–,–
CCCCN1C(=O)[C@@H]2C[C@@H](O)CN2C2(CN(CC(C)C)C2)C1=O,-1.68% [at 172 µM],–,–
COc1ccc(F)cc1-c1ncc2c(n1)OCCN(CC1CC1)C2=O,-11.4% [at 172 µM],–,–
COc1ccc(-c2cccc(C(=O)NCc3cccc(Cl)c3)c2)nn1,–,–,79.4 µM (active)
COc1ccc(S(=O)(=O)N2CCc3c(C(=O)NCc4ccncc4)cccc32)cc1,–,–,35.5 µM (active)
COc1cccc([S+](=O)([O-])N2CCC(C(=O)N3CCC(N4CCOCC4=O)CC3)CC2)c1,–,inactive,–
O=C(NC1CC1)c1ccc(N2CC3CC(C2)[C@H]2CCCC(=O)N2C3)nc1 (stereo partly specified),-6.11%,–,–
Cc1ccccc1CNC(=O)C1CCCN(Cc2cccnc2)CCC(=O)NCC1 (stereo unspecified),-7%,–,–
COc1ccc(CN2CCc3ncc(C(=O)NCCOc4ccccc4)n3CC2)cn1,-25.6% [at 172 µM],–,–
O=C(Cc1cccc(Cl)c1)N1CCC2(CC1)CN[S+](=O)([O-])c1cccnc1O2,4.98%,–,–
Cc1nn(-c2cccc(Br)c2)c(C)c1[C@@H]1C=C[C@@H](NS(=O)(=O)c2ccccc2)C1,–,–,44.7 µM (active)
